Where “and” joins values, the source holds several entries; their conditions need not be identical. Identical values can stand only once. Inconclusive results are not listed. Calls of active or inactive are those of the source. Unless noted, calls come from the whole dose curve; as a rule, active = well fitted curve in the direction sought with a large enough effect; inconclusive = small, poorly fitted or top-dose-only effect, or another doubt; inactive = no such curve, though single readings can be large; an effect the other way counts as inactive or inconclusive.
Experiments:
[1] = Cell Viability - HepG2 (AID 433; calls by dose curve;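 note: potency is the fitted concentration of half-maximal effect; potency for ATP loss meaning cytotoxicity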); settings: qHTS
Method in brief: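 Cytotoxicity read as ATP loss (CellTiter-Glo luminescence) after 40 hr compound exposure of HepG2, 1500 cells/well, 37 °C. AC50 by Hill equation; 0% set by DMSO, 100% inhibition by 100 uM tamoxifen.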

[2] = Cell Viability - MRC5 (AID 434; calls by dose curve;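 note: potency is the fitted concentration of half-maximal effect; cells exposed to compound for 40 hours at 37 °C; potency reflects cytotoxicity seen as loss of intracellular ATP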); settings: MRC5 lung fibroblast viability, qHTS
Method in brief: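 Decrease in intracellular ATP, quantified by luciferase light output, reflects compound toxicity toward MRC5 cells exposed for 40 hr in complete culture medium. Concentration-response curves, scaled between DMSO and 100 uM tamoxifen, gave AC50 values.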

[3] = target: Mitogen-activated protein kinase 10 (Mus musculus) (UniProt Q61831); assay: JNK3 AlphaScreen Assay (AID 530; active = well fitted curve in either direction with a large enough effect, not every such curve was filed as active;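 note: kinase came from lysate of stimulated human HepG2 cells; signal reports phosphorylation of biotinylated GST-cJun 1-79 at Ser73 with 10 µM ATP; % is set by controls: 0 for no effect and ±100 for the full control effect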); settings: JNK3 lysate, c-Jun phosphorylation; series mostly up to 57.1 µM
Method in brief: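 Biotinylated GST-cJun(1-79) served as substrate for JNK3 in HepG2 lysates stimulated with IL-1beta and TNF-alpha. ATP was 10 uM final, pH 7.6. Ser73 phosphorylation was quantified by AlphaScreen (680 nm excitation).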

[4] = Cell Viability - Mesenchymal (AID 546); settings: mesenchymal cells viability, qHTS; series mostly up to 91.7 µM;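 note: cells exposed to compound for 40 hours before reading; 0% = DMSO only and -100% = 100 µM tamoxifen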
Method in brief: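 In this qHTS cytotoxicity format, glomerulus-derived human mesenchymal kidney cells received compound for 40 hr, then luciferase-based ATP quantitation. Concentration-response data were fitted with the Hill equation.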

[5] = Cellular Toxicity (caspase-3) HUV-EC-C (AID 656); settings: HUV-EC-C cells, caspase-3 activation (apoptosis), vehicle = 0, 100 µM tamoxifen = 100%; series mostly up to 92.2 µM;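 note: 0% = DMSO basal and 100% = 100 µM tamoxifen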
Method in brief: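 Luminescent Caspase-Glo 3/7 readout after 16 h, 37 °C compound exposure of HUV-EC-C endothelial cells, 1000 per well, complete medium. AC50 derived by Hill fitting, with DMSO as baseline and 100 uM tamoxifen as full activation.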

[6] = Cellular Toxicity (caspase-3) SK-N-SH (AID 661); settings: SK-N-SH caspase-3 activation, qHTS; series mostly up to 91.7 µM;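 note: cells exposed to compound for 16 hours; 0% = DMSO basal and 100% = 10 µM staurosporine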
Method in brief: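 Luminescent Caspase-Glo 3/7 read-out after 16 hr compound exposure of SK-N-SH neuroblastoma cells at 37 °C. Signal increase normalized to DMSO (basal) and 10 uM staurosporine (100%); AC50 from Hill equation fits of qHTS concentration-response data.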

[7] = Cellular Toxicity (caspase-3) H-4-II-E (AID 663); settings: H-4-II-E rat hepatoma; Potency: caspase-3 activation; series mostly up to 92.2 µM;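 note: cells exposed to compound for 16 hr before readout; 0% = DMSO basal and 100% = 100 µM tamoxifen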
Method in brief: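 Caspase 3/7 activation measured in H-4-II-E cells in complete culture medium after 16 hr treatment at 37 °C, using luciferase-coupled substrate readout; AC50 values come from Hill-equation fits of normalized concentration-response data.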

[8] = MultiTox-Fluor Cytotoxicity Assay - LYMP1-002 - Dead Cells (AID 960); settings: LYMP1-002 lymphoblastoid cells, dead-cell protease fluorescence; series mostly up to 46.1 µM;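 note: 0% = DMSO and 100% = tetraoctylammonium bromide; nearly all actives have a fitted effect of over 60% in size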
Method in brief: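 Readout: fluorescence at 485/520 from cell-impermeant bis-AAF-R110 cleaved by proteases leaking from damaged cells. LYMP1-002 lymphoblastoid line, 16 hr compound treatment at 37 C, concentration-response in qHTS format; Hill-equation AC50 values.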

[9] = MultiTox-Fluor Cytotoxicity Assay - LYMP1-003 - Live Cells (AID 962); settings: LYMP1-003 lymphoblastoid cells, MultiTox-Fluor live-cell protease fluorescence; series mostly up to 92.2 µM;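 note: cells exposed to compound for 16 hours at 37 °C; 0% = DMSO only and full loss = 92 µM tetraoctylammonium bromide; cytotoxic hits lower the live-cell protease signal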
Method in brief: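 Readout: live-cell fluorescence (Ex/Em=405/510) from GF-AFC cleavage after 60 min MultiTox-Fluor reagent at room temperature. Lymphoblastoid LYMP1-003 cells, 16 hr compound treatment, 37 C. Concentration-response fitted to standard Hill equation for AC50.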

[10] = Cell Viability - LYMP2-005 (AID 967); settings: LYMP2-005 lymphoblastoid cell viability; series mostly up to 92.2 µM;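 note: plate controls were DMSO only for no effect and 92 µM tetraoctylammonium bromide control for full effect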
Method in brief: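 LYMP2-005 human lymphoblastoid cells (2500/well) were treated with compounds for 24 h at 37 C. Intracellular ATP was then measured by CellTiter-Glo luminescence after 30 min at room temperature. AC50 values came from Hill-equation fits of qHTS concentration-response data.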

[11] = Cell Viability - LYMP2-021 (AID 974); settings: LYMP2-021 lymphoblastoid cells viability; series mostly up to 92.2 µM;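 note: compound exposure lasts 24 hours at 37 °C; % is set by controls: 0 for no effect and ±100 for the full control effect; nearly all actives have a fitted effect of over 55% in size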
Method in brief: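 ATP luminescence (CellTiter-Glo, 30 min RT) after 24 h compound exposure at 37 C; 2500 human lymphoblastoid cells/well, 5 h settle beforehand. Cytotoxicity = concentration-dependent ATP drop, AC50 by Hill fit.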

[12] = Cell Viability - LYMP2-023 (AID 975); settings: LYMP2-023 lymphoblastoid cell viability; series mostly up to 92.2 µM;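 note: cellular ATP measured by luciferase luminescence as viability proxy; plate controls were DMSO only for no effect and 92 µM tetraoctylammonium bromide control for full effect; nearly all actives have a fitted effect of over 55% in size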
Method in brief: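 CellTiter-Glo luminescence after 30 min at room temperature; decrease in intracellular ATP reflects toxicity. Cells: human lymphoblastoid line, 2500/well, 24 hr compound exposure at 37 C. AC50 fitted to standard Hill equation from concentration-response.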

[13] = Cell Viability - LYMP2-006 (AID 978); settings: LYMP2-006 lymphoblastoid cell viability, qHTS; series mostly up to 92.2 µM; note: % is set by controls: 0 for no effect and ±100 for the full control effect; nearly all actives have a fitted effect of over 60% in size
Method in brief: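 Potency values are Hill-fit AC50s for decreases in intracellular ATP (CellTiter-Glo luminescence). LYMP2-006 lymphoblastoid cells, 2500 per well, were exposed to compound in complete culture medium for 24 hr at 37 C.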

[14] = Cell Viability - LYMP2-007 (AID 979); settings: LYMP2-007 lymphoblastoid cell viability; series mostly up to 92.2 µM;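 note: cells exposed to compound for 24 h before reading; 0% = DMSO only and the negative end = 92 µM tetraoctylammonium bromide; nearly all actives have a fitted effect of over 60% in size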
Method in brief: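 qHTS cytotoxicity: 2500 cells/well, 5 hr 37 C settle, compound 24 hr 37 C, CellTiter-Glo 30 min RT, luminescence. Decrease in ATP = toxicity. AC50 by standard Hill equation; tetraoctylammonium bromide positive control.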

[15] = target: Vitamin D3 receptor (Homo sapiens) (UniProt P11473); assay: qHTS assay for small molecule antagonists of vitamin D receptor signaling (AID 588541; calls by dose curve;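 note: receptor activated by calcitriol during compound treatment; % is set by controls: 0 for no effect and ±100 for the full control effect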); settings: HEK293T VDR-UAS-bla, beta-lactamase ratio, antagonist mode; series mostly up to 76.7 µM
Sequence of Vitamin D3 receptor (Homo sapiens) (P11473 whole entry, looked up): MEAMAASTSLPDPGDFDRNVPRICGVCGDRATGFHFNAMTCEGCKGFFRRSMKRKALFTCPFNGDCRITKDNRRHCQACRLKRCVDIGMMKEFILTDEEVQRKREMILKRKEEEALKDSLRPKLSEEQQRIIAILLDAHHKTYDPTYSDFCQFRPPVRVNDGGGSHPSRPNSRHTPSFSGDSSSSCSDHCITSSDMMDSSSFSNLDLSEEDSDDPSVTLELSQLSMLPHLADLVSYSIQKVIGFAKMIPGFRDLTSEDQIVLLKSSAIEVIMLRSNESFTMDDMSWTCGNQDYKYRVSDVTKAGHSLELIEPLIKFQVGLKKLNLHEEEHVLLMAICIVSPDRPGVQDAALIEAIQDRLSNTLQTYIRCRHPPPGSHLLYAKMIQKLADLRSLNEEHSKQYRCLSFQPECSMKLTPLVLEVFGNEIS
Method in brief: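 VDR-UAS-bla HEK293T cells (2000/well, 2% charcoal-stripped FBS) were treated with titrated compounds plus 1-alpha,25-dihydroxyvitamin D3 (50 nM or 3 nM final) for 16 h at 37 C. CCF4 beta-lactamase fluorescence was read; Hill fits gave IC50.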

[16] = target: Retinoic acid receptor RXR-alpha (Homo sapiens) (UniProt P19793); assay: qHTS assay for small molecule agonists of retinoid X receptor alpha signaling (AID 588544; calls by dose curve;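 note: 0% = DMSO basal wells and 100% = reference agonist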); settings: HEK293T RXRa-UAS-bla, beta-lactamase reporter, 18 h; series mostly up to 76.7 µM
Sequence of Retinoic acid receptor RXR-alpha (Homo sapiens) (P19793 whole entry, looked up): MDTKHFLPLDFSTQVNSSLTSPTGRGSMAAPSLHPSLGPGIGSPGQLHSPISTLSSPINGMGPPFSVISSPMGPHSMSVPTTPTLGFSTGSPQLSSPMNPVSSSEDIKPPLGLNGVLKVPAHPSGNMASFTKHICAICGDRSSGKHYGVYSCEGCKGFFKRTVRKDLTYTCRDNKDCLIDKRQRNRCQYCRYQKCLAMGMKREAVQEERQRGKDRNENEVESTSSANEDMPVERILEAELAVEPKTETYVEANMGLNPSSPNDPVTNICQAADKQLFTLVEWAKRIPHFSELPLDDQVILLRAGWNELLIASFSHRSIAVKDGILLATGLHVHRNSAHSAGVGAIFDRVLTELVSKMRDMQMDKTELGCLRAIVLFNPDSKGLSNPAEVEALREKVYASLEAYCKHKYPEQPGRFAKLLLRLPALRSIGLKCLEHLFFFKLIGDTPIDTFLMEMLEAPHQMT

[17] = target: Thyroid hormone receptor beta (Homo sapiens) (UniProt P10828); assay: qHTS assay for small molecule agonists of thyroid hormone receptor beta signaling (AID 588545; calls by dose curve); settings: TR-UAS-bla GripTite HEK 293, beta-lactamase ratio, agonist mode, 18 h; series mostly up to 76.7 µM
Sequence of Thyroid hormone receptor beta (Homo sapiens) (P10828 whole entry, looked up): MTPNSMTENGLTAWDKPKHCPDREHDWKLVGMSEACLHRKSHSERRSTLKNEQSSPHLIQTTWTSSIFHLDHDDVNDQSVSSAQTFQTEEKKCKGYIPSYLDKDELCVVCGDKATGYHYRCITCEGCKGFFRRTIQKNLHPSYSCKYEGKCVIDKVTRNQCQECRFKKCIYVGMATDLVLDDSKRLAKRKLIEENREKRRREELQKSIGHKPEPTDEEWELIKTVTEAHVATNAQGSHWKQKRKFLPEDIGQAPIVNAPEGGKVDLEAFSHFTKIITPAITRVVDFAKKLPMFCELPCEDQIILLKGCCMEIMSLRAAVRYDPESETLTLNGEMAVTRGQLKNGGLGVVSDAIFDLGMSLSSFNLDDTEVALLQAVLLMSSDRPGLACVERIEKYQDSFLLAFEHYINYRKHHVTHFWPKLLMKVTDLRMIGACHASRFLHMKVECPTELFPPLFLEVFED
Method in brief: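 Agonist activity was read as beta-lactamase CCF4 fluorescence (405 ex, 460/530 em), scaled between DMSO (0%) and 10 nM T3 (100%), then Hill-fitted for EC50 and efficacy. HEK 293 TR-UAS-bla cells in 2% charcoal/dextran FBS medium were exposed 18 h at 37 C.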

[18] = target: Thyroid hormone receptor beta (Homo sapiens) (UniProt P10828); assay: qHTS assay for small molecule antagonists of thyroid hormone receptor beta signaling (AID 588547; active = well fitted inhibition curve with a large enough effect in the signal ratio, with a control signal flat, not every such curve was filed as active; the % refers to the signal ratio;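 note: cells stimulated with 0.4 nM T3 agonist during compound exposure; % is set by controls: 0 for no effect and ±100 for the full control effect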); settings: TR-UAS-bla HEK293, beta-lactamase ratio, antagonist mode, 18 h
Method in brief: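 TR-UAS-bla GripTite HEK293 cells in 2% charcoal/dextran FBS medium were preincubated 4 h at 37 C, given compound (0.59 nM to 92 uM) plus 0.4 nM T3 (final) for 18 h, then CCF4 for 2 h at RT; Hill fit gave IC50.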

[19] = target: Nuclear receptor subfamily 1 group I member 2 (Rattus norvegicus) (UniProt Q9R1A7); assay: qHTS assay for small molecule activators of the rat pregnane X receptor (rPXR) signaling pathway (AID 651751; call rule not given here; note: 0% is about no effect); settings: rPXR reporter cells, luciferase (One-Glo), 24 h
Sequence of Nuclear receptor subfamily 1 group I member 2 (Rattus norvegicus) (Q9R1A7 whole entry, looked up): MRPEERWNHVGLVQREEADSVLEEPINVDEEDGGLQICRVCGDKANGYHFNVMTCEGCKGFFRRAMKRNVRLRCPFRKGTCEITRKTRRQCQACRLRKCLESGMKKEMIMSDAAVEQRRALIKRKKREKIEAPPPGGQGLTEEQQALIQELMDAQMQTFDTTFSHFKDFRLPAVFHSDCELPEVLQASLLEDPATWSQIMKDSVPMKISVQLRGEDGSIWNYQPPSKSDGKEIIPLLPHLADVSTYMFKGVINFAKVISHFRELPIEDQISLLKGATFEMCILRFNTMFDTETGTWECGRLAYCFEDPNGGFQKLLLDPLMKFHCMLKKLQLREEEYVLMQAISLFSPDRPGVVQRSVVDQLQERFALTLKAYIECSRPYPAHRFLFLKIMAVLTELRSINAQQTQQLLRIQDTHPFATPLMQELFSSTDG

[20] = qHTS assay for small molecule activators of the human pregnane X receptor (PXR) signaling pathway (AID 720659; call rule not given here; note: 0% is about no effect); settings: DPX-2 HepG2 CYP3A4-luciferase, 24 h; series mostly up to 92.3 µM

C=C(C)CCl
inactive: Potency [1] > 92 µM | Potency [2] > 92 µM | Potency [3] | Potency [4] | outcome [5] | Potency [6] | Potency [7] | Potency [8] | outcome [9] | Potency [10] | Potency [11] | Potency [12] | Potency [13] | Potency [14] | outcome [15] | outcome [16] | Potency [17] | activity change % (negative = inhibition) [18] -0.864% | max response [19] -1.42% | outcome [20]

Nc1ccccc1-c1ccccc1
inactive: Potency [1] > 92 µM | Potency [2] > 92 µM | Potency [3] | Potency [4] | Potency [6] | Potency [7] | Potency [8] | outcome [9] | Potency [10] | Potency [11] | Potency [12] | Potency [13] | Potency [14] | outcome [15] | outcome [16] | Potency [17] | max response [19] 0.403% | outcome [20]

ClCCCCl
inactive: Potency [1] > 92 µM | Potency [2] > 92 µM | Potency [3] | Potency [4] | outcome [5] | Potency [6] | Potency [7] | Potency [8] | outcome [9] | Potency [10] | Potency [11] | Potency [13] | Potency [14] | outcome [15] | outcome [16] | activity change % (negative = inhibition) [18] 17.8% | max response [19] -3.7% | outcome [20]

C=C(Cl)CSC(=S)N(CC)CC
inactive: Potency [1] > 92 µM | Potency [2] > 92 µM | outcome [5] | Potency [6] | Potency [7] | Potency [8] | outcome [9] | Potency [10] | Potency [14] | outcome [15] | outcome [16] | Potency [17] | activity change % (negative = inhibition) [18] 0.68% | max response [19] 1.65% | outcome [20]

S=c1[nH]c2ccccc2[nH]1
inactive: Potency [1] > 92 µM | Potency [2] > 92 µM | Potency [3] | outcome [5] | Potency [6] | Potency [7] | Potency [8] | outcome [9] | Potency [10] | Potency [11] | Potency [13] | Potency [14] | outcome [16] | Potency [17] | activity change % (negative = inhibition) [18] -0.89% | max response [19] -7.5% | outcome [20]

CCCCCOC(=O)c1ccccc1C(=O)OCCCCC
inactive: Potency [1] > 92 µM | Potency [2] > 92 µM | Potency [4] | outcome [5] | Potency [6] | Potency [7] | outcome [9] | Potency [10] | Potency [11] | Potency [12] | Potency [13] | outcome [15] | outcome [16] | Potency [17] | activity change % (negative = inhibition) [18] 15.4% and 2.77% | max response [19] 4.64% and 1.43% | outcome [20]

N#C/C(N)=C(/N)C#N
inactive: Potency [1] > 92 µM | Potency [2] > 92 µM | Potency [4] | outcome [5] | Potency [6] | Potency [7] | Potency [8] | outcome [9] | Potency [10] | Potency [12] | Potency [13] | Potency [14] | outcome [15] | outcome [16] | Potency [17] | activity change % (negative = inhibition) [18] -2.94% | max response [19] -1.96% | outcome [20]

From PubChem BioAssay (NCATS)
